# Measured values published in article PMC7862700, “An all-to-all approach to the identification of sequence-specific readers for epigenetic DNA modifications on cytosine”.
# How the values were obtained:
# Test in all cases: DAPPL (digital affinity profiling via proximity ligation, sequencing); 10 mM Tris-HCl pH 7.5, 50 mM NaCl, 1 mM DTT, 4% glycerol, room temperature, 30 min; GST-TFs on glutathione beads, 16-mer random dsDNA library, 0.1% formaldehyde crosslink after washing; high values mean tight binding
# [1] = molecular target: T1, FLI1 (Homo sapiens, UniProt Q01543 1-452); settings: protein: recombinant; tags: N-terminal GST; dsDNA, one strand shown
# T1 sequence: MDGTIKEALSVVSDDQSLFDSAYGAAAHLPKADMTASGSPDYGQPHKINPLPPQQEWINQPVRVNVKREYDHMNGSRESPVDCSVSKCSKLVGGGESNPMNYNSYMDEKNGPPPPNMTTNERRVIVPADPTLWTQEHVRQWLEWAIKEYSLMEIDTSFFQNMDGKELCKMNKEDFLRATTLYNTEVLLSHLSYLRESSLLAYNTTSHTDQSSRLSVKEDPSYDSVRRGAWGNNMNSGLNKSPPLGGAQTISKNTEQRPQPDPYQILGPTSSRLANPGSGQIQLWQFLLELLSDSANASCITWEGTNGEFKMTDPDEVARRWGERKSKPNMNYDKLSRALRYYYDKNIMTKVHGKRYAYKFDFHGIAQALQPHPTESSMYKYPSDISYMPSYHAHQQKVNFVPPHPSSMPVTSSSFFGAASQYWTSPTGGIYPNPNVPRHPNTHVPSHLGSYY
# How it was run: (§1)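 Binding signal is given per hexamer as its read frequency for a factor divided by its frequency in the tag-only sample. GST-fused human transcription factors were expressed in yeast, captured on glutathione beads, barcoded with DNA and pooled with that sample, then incubated with 200 nmole of a 16-mer random double-stranded DNA library in Tris/NaCl/DTT/glycerol buffer for 30 min at room temperature. The pools were then washed, crosslinked, proximity-ligated, amplified by PCR and sequenced on an Illumina NextSeq500.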
# [2] = molecular target: T2, ELK1 (Homo sapiens, UniProt P19419 1-428); settings: protein: recombinant; tags: N-terminal GST; dsDNA, one strand shown
# T2 sequence: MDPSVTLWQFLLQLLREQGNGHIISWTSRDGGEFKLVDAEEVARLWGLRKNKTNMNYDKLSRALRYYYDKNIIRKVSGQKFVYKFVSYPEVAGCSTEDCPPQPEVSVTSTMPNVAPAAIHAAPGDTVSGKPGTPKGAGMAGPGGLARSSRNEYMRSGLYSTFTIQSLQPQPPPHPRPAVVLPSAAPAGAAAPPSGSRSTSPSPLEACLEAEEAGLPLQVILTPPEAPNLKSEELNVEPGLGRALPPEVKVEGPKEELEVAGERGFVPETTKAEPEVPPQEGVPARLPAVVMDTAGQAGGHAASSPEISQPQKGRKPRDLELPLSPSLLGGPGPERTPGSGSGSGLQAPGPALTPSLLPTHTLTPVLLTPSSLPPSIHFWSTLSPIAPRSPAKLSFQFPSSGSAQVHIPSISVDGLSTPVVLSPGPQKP
# How it was run: as §1
# [3] = molecular target: T3, GABPA (Homo sapiens, UniProt Q06546 1-454); settings: protein: recombinant; tags: N-terminal GST; dsDNA, one strand shown
# T3 sequence: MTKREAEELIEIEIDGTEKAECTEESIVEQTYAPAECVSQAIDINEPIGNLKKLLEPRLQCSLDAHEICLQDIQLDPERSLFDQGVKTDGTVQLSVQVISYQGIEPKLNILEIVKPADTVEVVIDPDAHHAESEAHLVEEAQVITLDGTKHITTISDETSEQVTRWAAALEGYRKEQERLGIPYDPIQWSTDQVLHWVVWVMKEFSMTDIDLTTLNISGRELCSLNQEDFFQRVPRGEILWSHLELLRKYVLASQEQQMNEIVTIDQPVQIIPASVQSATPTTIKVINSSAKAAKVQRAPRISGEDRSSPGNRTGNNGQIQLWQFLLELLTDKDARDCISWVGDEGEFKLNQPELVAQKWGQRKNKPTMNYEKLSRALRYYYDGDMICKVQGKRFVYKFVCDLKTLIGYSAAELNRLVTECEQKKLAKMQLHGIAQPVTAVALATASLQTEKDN
# How it was run: as §1
# [4] = molecular target: T4, ERG (Homo sapiens, UniProt P11308 1-479); settings: protein: recombinant; tags: N-terminal GST; dsDNA, one strand shown
# T4 sequence: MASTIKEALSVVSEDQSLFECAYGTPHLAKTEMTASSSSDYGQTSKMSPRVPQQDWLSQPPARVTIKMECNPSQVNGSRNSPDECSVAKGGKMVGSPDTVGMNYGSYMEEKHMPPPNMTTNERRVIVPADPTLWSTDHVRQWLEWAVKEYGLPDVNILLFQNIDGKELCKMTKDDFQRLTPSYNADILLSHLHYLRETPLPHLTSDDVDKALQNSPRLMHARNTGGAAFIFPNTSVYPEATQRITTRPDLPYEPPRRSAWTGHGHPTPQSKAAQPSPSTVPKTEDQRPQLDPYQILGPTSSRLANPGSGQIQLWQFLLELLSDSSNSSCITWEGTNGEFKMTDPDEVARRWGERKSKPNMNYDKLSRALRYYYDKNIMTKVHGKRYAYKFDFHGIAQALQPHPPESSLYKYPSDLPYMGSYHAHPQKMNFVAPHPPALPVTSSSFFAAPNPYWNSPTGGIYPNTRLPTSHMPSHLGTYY
# How it was run: as §1
# [5] = molecular target: ELF1 (Homo sapiens, UniProt P32519 1-619); settings: protein: recombinant; tags: N-terminal GST; dsDNA, one strand shown
# How it was run: as §1
# [6] = molecular target: T5, EHF (Homo sapiens, UniProt Q9NZC4 1-300); settings: protein: recombinant; tags: N-terminal GST; dsDNA, one strand shown
# T5 sequence: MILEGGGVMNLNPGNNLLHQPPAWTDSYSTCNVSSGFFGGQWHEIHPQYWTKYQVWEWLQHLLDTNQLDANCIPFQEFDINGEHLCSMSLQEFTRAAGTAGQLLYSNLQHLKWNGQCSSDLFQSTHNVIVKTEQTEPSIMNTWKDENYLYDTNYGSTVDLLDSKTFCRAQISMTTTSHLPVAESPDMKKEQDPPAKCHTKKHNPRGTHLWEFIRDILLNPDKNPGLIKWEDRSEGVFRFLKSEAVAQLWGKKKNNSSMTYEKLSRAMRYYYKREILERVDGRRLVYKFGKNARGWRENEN
# How it was run: as §1
# [7] = molecular target: SPI1 (Homo sapiens, UniProt P17947 1-270); settings: protein: recombinant; tags: N-terminal GST; dsDNA, one strand shown
# How it was run: as §1
# [8] = molecular target: SPIB (Homo sapiens, UniProt Q01892 1-262); settings: protein: recombinant; tags: N-terminal GST; dsDNA, one strand shown
# How it was run: as §1
# [9] = molecular target: T6, ELK3 (Homo sapiens, UniProt P41970 1-407); settings: protein: recombinant; tags: N-terminal GST; dsDNA, one strand shown
# T6 sequence: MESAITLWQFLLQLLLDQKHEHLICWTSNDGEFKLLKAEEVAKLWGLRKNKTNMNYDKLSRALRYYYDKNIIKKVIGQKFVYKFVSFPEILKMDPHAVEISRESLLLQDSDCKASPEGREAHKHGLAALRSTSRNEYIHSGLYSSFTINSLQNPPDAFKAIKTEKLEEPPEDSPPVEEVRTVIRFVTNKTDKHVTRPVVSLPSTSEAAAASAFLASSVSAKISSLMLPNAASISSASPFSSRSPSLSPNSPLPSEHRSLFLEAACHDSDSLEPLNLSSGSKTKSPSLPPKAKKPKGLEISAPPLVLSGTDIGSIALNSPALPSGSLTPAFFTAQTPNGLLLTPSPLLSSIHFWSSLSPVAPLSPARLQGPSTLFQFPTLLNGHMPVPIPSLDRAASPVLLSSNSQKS
# How it was run: as §1
# [10] = molecular target: T7, FEV (Homo sapiens, UniProt Q99581 1-238); settings: protein: recombinant; tags: N-terminal GST; dsDNA, one strand shown
# T7 sequence: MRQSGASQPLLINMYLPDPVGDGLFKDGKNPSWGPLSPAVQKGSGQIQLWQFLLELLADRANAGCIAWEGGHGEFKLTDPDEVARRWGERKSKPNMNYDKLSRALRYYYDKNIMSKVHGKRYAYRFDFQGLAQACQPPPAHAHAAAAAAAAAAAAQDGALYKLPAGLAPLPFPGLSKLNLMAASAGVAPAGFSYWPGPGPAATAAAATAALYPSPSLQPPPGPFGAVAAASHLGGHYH
# How it was run: as §1
# [11] = molecular target: ETV5 (Homo sapiens, UniProt P41161 1-510); settings: protein: recombinant; tags: N-terminal GST; dsDNA, one strand shown
# How it was run: as §1
# [12] = molecular target: HSF1 (Homo sapiens, UniProt Q00613 1-529); settings: protein: recombinant; tags: N-terminal GST; chain copies: 3; dsDNA, one strand shown
# How it was run: as §1
# [13] = molecular target: T8, SPIC (Homo sapiens, UniProt Q8N5J4 1-248); settings: protein: recombinant; tags: N-terminal GST; dsDNA, one strand shown
# T8 sequence: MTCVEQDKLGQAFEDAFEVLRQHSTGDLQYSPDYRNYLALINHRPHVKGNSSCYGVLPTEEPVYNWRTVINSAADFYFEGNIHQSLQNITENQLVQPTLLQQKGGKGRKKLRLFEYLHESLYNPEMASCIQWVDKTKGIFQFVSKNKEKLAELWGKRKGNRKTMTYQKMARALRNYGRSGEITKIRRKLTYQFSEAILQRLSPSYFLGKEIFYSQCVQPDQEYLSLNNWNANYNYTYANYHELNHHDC
# How it was run: as §1
# [14] = molecular target: ELF4 (Homo sapiens, UniProt Q99607 1-663); settings: protein: recombinant; tags: N-terminal GST; dsDNA, one strand shown
# How it was run: as §1
# [15] = molecular target: T9, ELK4 (Homo sapiens, UniProt P28324-2 1-405); settings: protein: recombinant; tags: N-terminal GST; dsDNA, one strand shown
# T9 sequence: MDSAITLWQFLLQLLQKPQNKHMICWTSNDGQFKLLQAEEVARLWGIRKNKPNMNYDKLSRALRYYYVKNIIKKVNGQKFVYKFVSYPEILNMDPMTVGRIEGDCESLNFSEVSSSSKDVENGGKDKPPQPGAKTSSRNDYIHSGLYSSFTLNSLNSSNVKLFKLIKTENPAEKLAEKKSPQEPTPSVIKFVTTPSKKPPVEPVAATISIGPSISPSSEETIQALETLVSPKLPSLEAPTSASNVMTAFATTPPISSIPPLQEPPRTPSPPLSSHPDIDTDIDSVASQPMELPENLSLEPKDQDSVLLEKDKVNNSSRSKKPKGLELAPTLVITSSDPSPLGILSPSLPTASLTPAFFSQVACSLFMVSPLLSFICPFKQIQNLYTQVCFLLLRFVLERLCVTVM
# How it was run: as §1
# [16] = molecular target: T10, ETV2 (Homo sapiens, UniProt O00321 1-342); settings: protein: recombinant; tags: N-terminal GST; dsDNA, one strand shown
# T10 sequence: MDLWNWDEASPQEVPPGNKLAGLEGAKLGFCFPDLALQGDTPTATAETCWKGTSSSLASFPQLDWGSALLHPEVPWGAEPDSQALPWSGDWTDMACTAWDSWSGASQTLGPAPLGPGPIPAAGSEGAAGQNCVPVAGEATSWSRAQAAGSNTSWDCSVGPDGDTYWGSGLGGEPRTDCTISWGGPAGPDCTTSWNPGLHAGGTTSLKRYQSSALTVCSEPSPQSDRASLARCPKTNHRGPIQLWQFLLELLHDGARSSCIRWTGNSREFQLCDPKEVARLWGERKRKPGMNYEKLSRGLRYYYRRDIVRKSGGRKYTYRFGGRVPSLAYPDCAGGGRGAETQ
# How it was run: as §1
# [17] = molecular target: T11, ELF3 (Homo sapiens, UniProt P78545 1-371); settings: protein: recombinant; tags: N-terminal GST; dsDNA, one strand shown
# T11 sequence: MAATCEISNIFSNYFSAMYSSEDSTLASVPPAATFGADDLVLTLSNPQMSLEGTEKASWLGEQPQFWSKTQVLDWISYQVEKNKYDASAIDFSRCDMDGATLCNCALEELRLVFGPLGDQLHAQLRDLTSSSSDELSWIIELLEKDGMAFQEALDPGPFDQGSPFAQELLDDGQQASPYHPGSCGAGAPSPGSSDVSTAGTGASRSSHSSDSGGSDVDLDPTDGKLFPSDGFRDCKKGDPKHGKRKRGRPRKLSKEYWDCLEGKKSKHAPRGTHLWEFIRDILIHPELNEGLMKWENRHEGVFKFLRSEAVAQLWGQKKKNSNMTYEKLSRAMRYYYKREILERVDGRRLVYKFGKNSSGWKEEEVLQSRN
# How it was run: as §1
# [18] = molecular target: CRX (Homo sapiens, UniProt O43186 1-299); settings: protein: recombinant; tags: N-terminal GST; dsDNA, one strand shown
# How it was run: as §1
# [19] = molecular target: ETV1 (Homo sapiens, UniProt P50549 1-477); settings: protein: recombinant; tags: N-terminal GST; dsDNA, one strand shown
# How it was run: as §1
# Chain of SPIB (Q01892 whole entry): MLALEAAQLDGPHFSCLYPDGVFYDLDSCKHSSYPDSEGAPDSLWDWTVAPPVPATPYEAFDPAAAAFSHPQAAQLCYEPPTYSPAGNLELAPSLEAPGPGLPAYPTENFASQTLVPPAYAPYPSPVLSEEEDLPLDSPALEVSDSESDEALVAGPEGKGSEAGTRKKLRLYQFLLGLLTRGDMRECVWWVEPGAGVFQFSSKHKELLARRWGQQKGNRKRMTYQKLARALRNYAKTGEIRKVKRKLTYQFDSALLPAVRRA
# Chain of HSF1 (Q00613 whole entry): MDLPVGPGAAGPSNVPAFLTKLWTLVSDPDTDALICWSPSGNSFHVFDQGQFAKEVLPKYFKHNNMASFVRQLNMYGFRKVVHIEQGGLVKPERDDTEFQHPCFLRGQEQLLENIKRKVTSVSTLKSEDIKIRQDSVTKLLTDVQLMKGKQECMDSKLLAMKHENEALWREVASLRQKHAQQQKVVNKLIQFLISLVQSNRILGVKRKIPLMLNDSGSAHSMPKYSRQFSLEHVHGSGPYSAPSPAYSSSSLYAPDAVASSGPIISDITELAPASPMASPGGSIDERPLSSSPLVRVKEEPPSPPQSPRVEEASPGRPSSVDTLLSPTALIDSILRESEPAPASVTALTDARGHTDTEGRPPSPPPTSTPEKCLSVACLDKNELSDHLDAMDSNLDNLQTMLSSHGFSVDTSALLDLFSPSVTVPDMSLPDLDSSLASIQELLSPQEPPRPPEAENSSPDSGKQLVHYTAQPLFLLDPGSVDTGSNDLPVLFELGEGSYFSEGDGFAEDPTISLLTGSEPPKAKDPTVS
# Chain of ELF4 (Q99607 whole entry): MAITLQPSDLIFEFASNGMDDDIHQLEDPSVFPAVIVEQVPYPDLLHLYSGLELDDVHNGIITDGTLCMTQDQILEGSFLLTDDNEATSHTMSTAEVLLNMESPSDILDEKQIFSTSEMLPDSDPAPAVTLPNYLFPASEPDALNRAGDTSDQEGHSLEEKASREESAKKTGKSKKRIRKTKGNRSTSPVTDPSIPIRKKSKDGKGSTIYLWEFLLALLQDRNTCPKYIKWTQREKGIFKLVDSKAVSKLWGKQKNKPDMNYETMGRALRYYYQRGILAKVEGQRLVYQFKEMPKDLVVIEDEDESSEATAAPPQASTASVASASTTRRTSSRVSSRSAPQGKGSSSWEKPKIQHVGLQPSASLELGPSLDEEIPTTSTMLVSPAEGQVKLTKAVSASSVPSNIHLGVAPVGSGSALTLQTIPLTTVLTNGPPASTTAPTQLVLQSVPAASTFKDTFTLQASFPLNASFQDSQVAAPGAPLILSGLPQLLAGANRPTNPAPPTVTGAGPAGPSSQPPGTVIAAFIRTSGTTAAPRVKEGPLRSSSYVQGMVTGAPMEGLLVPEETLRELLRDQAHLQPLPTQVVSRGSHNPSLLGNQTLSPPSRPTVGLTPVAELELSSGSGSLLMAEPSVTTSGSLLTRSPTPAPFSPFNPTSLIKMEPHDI
# Chain of ETV5 (P41161 whole entry): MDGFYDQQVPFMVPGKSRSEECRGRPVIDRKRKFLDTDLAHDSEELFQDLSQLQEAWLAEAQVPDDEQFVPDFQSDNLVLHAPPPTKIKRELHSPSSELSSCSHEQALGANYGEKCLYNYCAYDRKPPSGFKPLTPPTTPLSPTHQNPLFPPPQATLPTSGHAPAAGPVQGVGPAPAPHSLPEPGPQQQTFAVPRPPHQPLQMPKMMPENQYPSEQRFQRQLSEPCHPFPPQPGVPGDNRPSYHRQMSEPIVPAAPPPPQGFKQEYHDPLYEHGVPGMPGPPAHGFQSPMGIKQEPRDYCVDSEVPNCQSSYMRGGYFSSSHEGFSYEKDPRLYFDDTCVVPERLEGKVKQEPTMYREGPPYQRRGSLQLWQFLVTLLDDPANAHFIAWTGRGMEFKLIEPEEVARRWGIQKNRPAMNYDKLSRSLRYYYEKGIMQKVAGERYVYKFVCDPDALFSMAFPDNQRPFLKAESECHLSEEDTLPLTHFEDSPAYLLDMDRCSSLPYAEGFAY
# Chain of ETV1 (P50549 whole entry): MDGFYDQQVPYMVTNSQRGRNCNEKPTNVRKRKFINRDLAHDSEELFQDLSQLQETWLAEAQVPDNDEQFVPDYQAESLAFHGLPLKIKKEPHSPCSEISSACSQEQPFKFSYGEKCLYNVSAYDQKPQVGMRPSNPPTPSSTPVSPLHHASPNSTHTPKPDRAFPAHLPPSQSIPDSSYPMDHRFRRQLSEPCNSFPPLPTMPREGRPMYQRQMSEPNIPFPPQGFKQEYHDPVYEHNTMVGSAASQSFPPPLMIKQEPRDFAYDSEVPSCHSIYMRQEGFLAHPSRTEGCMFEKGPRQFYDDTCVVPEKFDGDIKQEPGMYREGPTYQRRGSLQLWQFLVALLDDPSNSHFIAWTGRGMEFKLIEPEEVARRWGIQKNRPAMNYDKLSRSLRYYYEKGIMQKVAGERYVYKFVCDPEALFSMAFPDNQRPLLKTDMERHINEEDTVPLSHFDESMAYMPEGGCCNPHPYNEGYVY
# Chain of CRX (O43186 whole entry): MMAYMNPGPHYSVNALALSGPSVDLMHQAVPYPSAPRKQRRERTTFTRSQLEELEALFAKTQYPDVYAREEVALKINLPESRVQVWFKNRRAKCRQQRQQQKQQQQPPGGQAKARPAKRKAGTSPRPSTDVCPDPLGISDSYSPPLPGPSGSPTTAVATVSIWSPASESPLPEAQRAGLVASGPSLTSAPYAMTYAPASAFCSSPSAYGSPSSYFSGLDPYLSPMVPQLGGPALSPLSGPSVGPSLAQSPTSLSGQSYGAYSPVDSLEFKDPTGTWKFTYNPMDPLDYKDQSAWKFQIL
# Chain of ELF1 (P32519 whole entry): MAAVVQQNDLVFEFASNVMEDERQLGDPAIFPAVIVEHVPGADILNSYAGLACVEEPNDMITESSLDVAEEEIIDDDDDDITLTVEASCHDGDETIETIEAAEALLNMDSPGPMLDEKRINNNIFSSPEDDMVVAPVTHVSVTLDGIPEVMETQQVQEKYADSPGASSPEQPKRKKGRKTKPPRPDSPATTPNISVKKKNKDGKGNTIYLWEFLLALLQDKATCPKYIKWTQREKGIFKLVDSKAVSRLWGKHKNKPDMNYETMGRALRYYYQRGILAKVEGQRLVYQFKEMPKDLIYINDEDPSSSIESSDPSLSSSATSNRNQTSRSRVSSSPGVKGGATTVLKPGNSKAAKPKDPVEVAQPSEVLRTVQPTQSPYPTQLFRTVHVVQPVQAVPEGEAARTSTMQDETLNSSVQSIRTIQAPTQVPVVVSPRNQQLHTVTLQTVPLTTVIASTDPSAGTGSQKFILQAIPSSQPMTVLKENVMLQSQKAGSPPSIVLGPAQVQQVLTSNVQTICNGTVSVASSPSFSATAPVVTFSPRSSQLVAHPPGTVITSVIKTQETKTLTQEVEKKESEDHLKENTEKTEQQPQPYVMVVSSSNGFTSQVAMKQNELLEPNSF
sequence,measurement,setting,value
TAATTC,binding signal,[1],"1.5 fold enrichment (6-mer frequency, TF over GST control)"
same,binding signal,[2],"1.36 fold enrichment (6-mer frequency, TF over GST control)"
same,binding signal,[3],"1.48 fold enrichment (6-mer frequency, TF over GST control)"
same,binding signal,[4],"1.48 fold enrichment (6-mer frequency, TF over GST control)"
same,binding signal,[5],"1.48 fold enrichment (6-mer frequency, TF over GST control)"
same,binding signal,[6],"1.37 fold enrichment (6-mer frequency, TF over GST control)"
same,binding signal,[7],"1.33 fold enrichment (6-mer frequency, TF over GST control)"
same,binding signal,[8],"1.51 fold enrichment (6-mer frequency, TF over GST control)"
same,binding signal,[9],"1.58 fold enrichment (6-mer frequency, TF over GST control)"
same,binding signal,[10],"1.36 fold enrichment (6-mer frequency, TF over GST control)"
same,binding signal,[11],"1.44 fold enrichment (6-mer frequency, TF over GST control)"
same,binding signal,[12],"2.33 fold enrichment (6-mer frequency, TF over GST control)"
same,binding signal,[13],"1.44 fold enrichment (6-mer frequency, TF over GST control)"
same,binding signal,[14],"1.48 fold enrichment (6-mer frequency, TF over GST control)"
same,binding signal,[15],"1.3 fold enrichment (6-mer frequency, TF over GST control)"
same,binding signal,[16],"1.51 fold enrichment (6-mer frequency, TF over GST control)"
same,binding signal,[17],"1.29 fold enrichment (6-mer frequency, TF over GST control)"
same,binding signal,[18],"3.05 fold enrichment (6-mer frequency, TF over GST control)"
same,binding signal,[19],"1.4 fold enrichment (6-mer frequency, TF over GST control)"
